These results are taken from PubChem BioAssay (Tox21).

SMILES strings stand for the structures. Values joined by “and” are separate entries in the source; they are usually repeats but may differ in a detail not shown here. Equal values may be shown once. Results filed as inconclusive are left out. Some compounds were tested as several samples or in several runs, with calls that do not always agree. Active and inactive are the calls of the source. Unless noted, calls come from the whole dose curve; as a rule, active = well fitted curve in the direction sought with a large enough effect in the repeat runs; inconclusive = weak or mixed curves; inactive = no such curve, though single readings can be large; an effect the other way counts as inactive or inconclusive.

Assay [1] deals with Thyrotropin receptor (Homo sapiens) (UniProt P16473). Briefly: qHTS assay to identify small molecule agonists of the thyroid stimulating hormone receptor (TSHR) signaling pathway (AID 1224843; calls by dose curve; note: nearly all actives have a fitted effect of over 45% in size). A digest of the protocol:
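Agonist activity read as cAMP rise via d2/cryptate HTRF competition, 1 h room-temperature detection, in HEK293 cells expressing TSHR. Fifteen-point titrations, each run in triplicate, with a 30 min room-temperature incubation beforehand.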
For orientation: qHTS replaces the single test concentration by a dilution series.

Assay [2] in a line: qHTS assay to identify small molecule agonists of the hypoxia (HIF-1) signaling pathway - cell viability counter screen (AID 1224844; calls by dose curve; note: nearly all actives have a fitted effect of over 50% in size). In a few lines: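 In this counter screen, HRE-bla ME-180 cell viability after 17 hrs of compound exposure at 37C was read by CellTiter-Glo luminescence, multiplexed with the beta-lactamase reporter measurement.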
A short description of assay [3]: qHTS assay to identify small molecule agonists of H2AX (AID 1224845; active = well fitted activation curve with a large enough effect in the signal ratio in the repeat runs, not every such curve was filed as active; the % refers to the signal ratio). A digest of the protocol: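 Phospho-H2AX Ser139 measured by HTRF (ex 320 nm; em 665 and 620 nm) after 24 hr antibody incubation. Compounds, 15 concentrations, 0.76% DMSO, were applied to CHO-K1 cells for 3hr at 37C before lysis.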
Assay [4] can be described thus: qHTS assay to identify small molecule agonists of H2AX - cell viability counter screen (AID 1224847; calls by dose curve;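 note: wild-type CHO-K1 cells; top concentration of the series differs between compounds; nearly all actives have a fitted effect of over 30% in size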). In a few lines: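 Counter-screen for viability: CellTiter-Glo ATP luminescence read after 3 h compound treatment (15-point titration, 0.76% DMSO final) of CHO-K1 cells at 37C, with 30 min room-temperature reagent incubation.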
Assay [5] is described as follows: qHTS RealTime-Glo MT Cell Viability Assay in HepG2 cells - 24 hour (AID 1224867). Note: nearly all actives have a fitted effect of over 50% in size. A digest of the protocol: (§1)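 Real-time, nonlytic viability: 600 HepG2 cells/well mixed with NanoLuc enzyme plus prosubstrate; 5 h settle, compound (DMSO) added by pintool; luminescence monitored over 40 h at 37 C.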
A short description of assay [6]: qHTS RealTime-Glo MT Cell Viability Assay in HEK293 cells - 32 hour (AID 1224868). Note: nearly all actives have a fitted effect of over 50% in size. Note: potency is the fitted concentration of half-maximal effect. A digest of the protocol:
(§2)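 Cells + reagent dispensed (600 cells/well, HEK293) → 5 h at 37 C/5% CO2 → 23 nL compound in DMSO pinned → 40 h at 37 C → luminescence read at 0, 8, 16, 24, 32, 40 h.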

Assay [7] is described as follows: A CellTox Green Cytotoxicity Assay to monitor cytotoxicity in HEK293 cells - 0 hour (AID 1224869). Note: nearly all actives have a fitted effect of over 50% in size. A digest of the protocol: (§3)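 Real-time, in one plate: 600 HEK293 cells/well with dead-cell DNA dye, pinned compound after 5 h, 37 C incubation over 40 h; viable cells give no appreciable fluorescence.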
Assay [8] in a line: qHTS RealTime-Glo MT Cell Viability Assay in HepG2 cells - 40 hour (AID 1224870). Note: nearly all actives have a fitted effect of over 50% in size. In a few lines: (§4)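 Real-time viability: cells seeded at 600 per well together with NanoLuc and cell-permeant prosubstrate, compounds added after 5 h incubation. Luminescence tracked at 0, 8, 16, 24, 32 and 40 h of exposure.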
Assay [9] can be described thus: A CellTox Green Cytotoxicity Assay to monitor cytotoxicity in HEK293 cells - 40 hour (AID 1224871). Note: nearly all actives have a fitted effect of over 45% in size. In a few lines: as §3
The nature of assay [10]: qHTS RealTime-Glo MT Cell Viability Assay in HEK293 cells - 16 hour (AID 1224872). A digest of the protocol:
as §2

A short description of assay [11]: qHTS RealTime-Glo MT Cell Viability Assay in HepG2 cells - 8 hour (AID 1224873). Note: nearly all actives have a fitted effect of over 55% in size. In a few lines: as §4
The nature of assay [12]: A CellTox Green Cytotoxicity Assay to monitor cytotoxicity in HEK293 cells - 24 hour (AID 1224875). Note: nearly all actives have a fitted effect of over 45% in size. A digest of the protocol: as §3
Assay [13] can be described thus: A CellTox Green Cytotoxicity Assay to monitor cytotoxicity in HepG2 cells - 16 hour (AID 1224876). Note: nearly all actives have a fitted effect of over 45% in size. A digest of the protocol: (§5)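 Cytotoxicity was tracked as dead-cell DNA fluorescence in HepG2 cells treated with test compounds at 37 C; each time-point value comes from one kinetic series spanning 0, 8, 16, 24, 32 and 40 h.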
Assay [14] in a line: qHTS RealTime-Glo MT Cell Viability Assay in HepG2 cells - 32 hour (AID 1224877). Note: nearly all actives have a fitted effect of over 55% in size. A digest of the protocol:
as §1

A short description of assay [15]: A CellTox Green Cytotoxicity Assay to monitor cytotoxicity in HepG2 cells - 24 hour (AID 1224878). Note: nearly all actives have a fitted effect of over 45% in size. A digest of the protocol:
as §5

A short description of assay [16]: A CellTox Green Cytotoxicity Assay to monitor cytotoxicity in HepG2 cells - 40 hour (AID 1224879). Note: nearly all actives have a fitted effect of over 40% in size. In a few lines: as §5
The nature of assay [17]: qHTS RealTime-Glo MT Cell Viability Assay in HEK293 cells - 40 hour (AID 1224874). Note: nearly all actives have a fitted effect of over 50% in size. The following applies: RealTime-Glo luminescence; max response: stronger effect = lower value. A digest of the protocol: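 Kinetic, non-lysing viability readout. Seed HEK293 (600/well) with reagent, incubate 5 h at 37 C/5% CO2, pin 23 nL compound in DMSO, incubate at 37 C, read luminescence at 0, 8, 16, 24, 32, 40 h.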

Assay [18] can be described thus: qHTS assay to identify small molecule agonists of the hypoxia (HIF-1) signaling pathway (AID 1224846; active = well fitted activation curve with a large enough effect in the signal ratio in the repeat runs, not every such curve was filed as active; the % refers to the signal ratio). A digest of the protocol: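 ME-180 HRE-bla reporter cells; compounds in DMSO, 17 h at 37C; read-out beta-lactamase via CCF4-AM FRET.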
The nature of assay [19]: qHTS assay to identify small molecule antagonists of the estrogen related receptor (ERR) signaling pathway from Tox21 library (AID 1224848). Note: nearly all actives have a fitted effect of over 50% in size. In a few lines:
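Luciferase luminescence (ONE-Glo, 30 min room temperature) was the read-out. Cells of the NTP-supplied ERR line, 2,000 per well, were given 6 h at 37 C before compound addition in DMSO and 18 h exposure at 37 C.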

Assay [20] in a line: qHTS assay to identify small molecule agonists of the estrogen related receptor (ERR) signaling pathway from Tox21 library (AID 1224849; calls by dose curve; note: nearly all actives have a fitted effect of over 15% in size). The following applies: ERR reporter cell line, ONE-Glo luciferase, 18 h. In a few lines:
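Luciferase activity in ERR pathway reporter cells served as the agonist readout; exposure lasted 18 h at 37 C, with ONE-Glo detection after 30 min at room temperature.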
% is set by controls: 0 for no effect and ±100 for the full control effect.

Sequence of Thyrotropin receptor (Homo sapiens) (P16473 whole entry, looked up): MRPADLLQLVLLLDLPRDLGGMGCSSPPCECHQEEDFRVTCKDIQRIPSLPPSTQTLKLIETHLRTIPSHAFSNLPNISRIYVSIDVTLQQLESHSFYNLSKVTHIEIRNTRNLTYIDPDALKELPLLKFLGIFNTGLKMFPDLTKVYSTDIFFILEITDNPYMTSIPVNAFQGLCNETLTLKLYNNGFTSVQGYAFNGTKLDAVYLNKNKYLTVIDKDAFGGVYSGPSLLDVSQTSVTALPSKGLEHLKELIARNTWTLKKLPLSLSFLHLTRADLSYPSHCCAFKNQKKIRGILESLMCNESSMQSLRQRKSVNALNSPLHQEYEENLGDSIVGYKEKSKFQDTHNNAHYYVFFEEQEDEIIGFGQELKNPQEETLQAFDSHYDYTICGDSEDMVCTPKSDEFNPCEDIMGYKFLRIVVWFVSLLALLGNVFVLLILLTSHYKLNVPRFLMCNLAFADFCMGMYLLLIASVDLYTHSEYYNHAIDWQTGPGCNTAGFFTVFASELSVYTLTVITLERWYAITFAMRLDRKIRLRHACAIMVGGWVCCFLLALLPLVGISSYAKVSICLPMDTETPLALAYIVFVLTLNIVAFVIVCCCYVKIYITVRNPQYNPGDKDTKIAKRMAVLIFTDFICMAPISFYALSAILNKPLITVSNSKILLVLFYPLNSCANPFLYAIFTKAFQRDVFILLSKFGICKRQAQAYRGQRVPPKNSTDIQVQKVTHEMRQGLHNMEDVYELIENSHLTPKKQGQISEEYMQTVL

As to `COc1c2occc2cc2ccc(=O)oc12`, the molecule was classed as inactive in assay [1], in [3], in assay [4], in assay [7] and in assay [11]. The Potency entry in assay [2], in assay [5], in assay [8], in assay [9], in assay [10] and in assay [12] was “inactive” in each case. In addition, the Potency result in assay [13], in assay [14], in assay [15] and in assay [16] was “inactive” throughout. Moreover, in assay [6], the Potency entry is “inactive and 21.9 µM (active)”.

Regarding `Nc1ccn([C@H]2CC[C@@H](CO)O2)c(=O)n1`, the molecule was classed as inactive in [1], in [3], in assay [4], in assay [7] and in assay [11]. Further, the Potency entry in assay [2], in assay [5], in assay [6], in [8], in [9] and in assay [10] was “inactive” throughout. The Potency result in assay [12], in assay [13], in assay [14], in assay [15] and in assay [16] was “inactive” each time. Besides, in assay [17], the max response was 5.91% (inactive) and 4.06% (inactive) and 6.95% (inactive).

In the case of `Cn1c(=O)c2[nH]cnc2n(C)c1=O`, the result in assay [1], in [3], in assay [4], in assay [7] and in assay [11] was inactive. For the same molecule, the Potency entry in assay [2], in assay [5], in assay [6], in assay [8], in assay [10] and in [12] was “inactive” throughout. Besides, the Potency result in [13], in assay [14], in assay [15] and in assay [16] was “inactive” each time. The max response in [17] was 0.637% (inactive) and -1.08% (inactive) and -2.33% (inactive).

Turning to `Cn1cc[nH]c1=S`, the molecule was classed as inactive in [1], in assay [3], in assay [4], in assay [7] and in assay [11]. In addition, the Potency entry in assay [2], in [5], in assay [6], in assay [8], in [9] and in assay [10] was “inactive” each time. The Potency entry in assay [12], in assay [13], in assay [14], in assay [15] and in [16] was “inactive” in each case.

Regarding `O=C(O)c1cccc([N+](=O)[O-])c1`, the Potency result in assay [2], in [5], in assay [6], in assay [8], in assay [10] and in assay [12] was “inactive” each time. Also, the Potency entry in assay [13], in assay [14], in assay [15] and in [16] was “inactive” each time. The outcome in assay [3], in assay [18], in [4], in assay [7] and in assay [11] was inactive.

With `Cc1ccc(S(=O)(=O)NC(=O)NN2CCCCCC2)cc1`, the molecule was classed as inactive in assay [1], in assay [3], in assay [4], in assay [7] and in [11]. Moreover, the Potency entry in assay [2], in assay [19], in [5], in [6], in assay [8] and in [10] was “inactive” throughout. Moreover, the Potency entry in assay [12], in assay [13], in [14], in [15] and in [16] was “inactive” in each case. The activity change, positive = activation was -3.23% (inactive) in [20] (at 42.5 µM (top of the series)); -0.537% (inactive) and -0.346% (inactive) in assay [20] (at 92.4 µM (top of the series)). Also, the max response in assay [17] is 3.5% (inactive) and 3.12% (inactive) and 7.81% (inactive).

Take `NNC(=O)c1ccncc1`: the call in [1], in assay [3], in [4], in assay [7] and in [11] was inactive. For the same molecule, the Potency entry in assay [2], in [19], in [5], in assay [6], in [8] and in assay [9] was “inactive” each time. Further, the Potency result in assay [10], in assay [12], in assay [13], in assay [14], in assay [15] and in assay [16] was “inactive” in each case. The activity change, positive = activation was -2.18% (inactive) and 2.7% (inactive) in assay [20] (at 42.5 µM (top of the series)); -1.91% (inactive) in [20] (at 92.4 µM (top of the series)). In assay [17], the max response is 1.61% (inactive) and 0.145% (inactive) and 4.04% (inactive).

With `O=C(O)CS`, the Potency result in assay [2], in [5], in assay [6], in assay [8], in assay [9] and in [10] was “inactive” throughout. The Potency result in assay [12], in [13], in [14], in [15] and in [16] was “inactive” each time. Besides, the molecule was classed as inactive in assay [3], in assay [4], in [7] and in assay [11]. In addition, the max response in assay [17] is 1.63% (inactive) and 9.97% (inactive) and 1.26% (inactive).

Regarding `NC(N)=NC(=O)c1nc(Cl)c(N)nc1N`, the molecule was called inactive in assay [1], in assay [3], in assay [4], in [7] and in [11]. For the same molecule, the Potency result in assay [2], in assay [5], in [6], in [8], in assay [10] and in assay [12] was “inactive” in each case. Also, the Potency result in assay [13], in assay [14], in assay [15] and in assay [16] was “inactive” in each case.

As to `Nc1ccc(O)c(C(=O)O)c1`, the molecule was called inactive in [1], in assay [18], in assay [4], in assay [7] and in assay [11]. Further, the Potency entry in assay [2], in assay [19], in assay [5], in assay [6], in [8] and in assay [9] was “inactive” in each case. The Potency result in assay [10], in assay [12], in [13], in assay [14], in assay [15] and in [16] was “inactive” throughout. Also, the activity change, positive = activation in assay [20] (at 42.5 µM (top of the series)) was -9.77% (inactive); in assay [20] (at 92.4 µM (top of the series)), -1.78% (inactive) and -6.73% (inactive).
